# Data from PubChem BioAssay (EPA / NIEHS).
# Records with an inconclusive call do not appear. Calls of active or inactive are those of the source. How the source made its calls, unless noted: active means hit-call score of the fitted dose curve at least 0.9, where 1 is the maximum; inconclusive means response in the unintended direction; inactive means score below 0.9.
# Columns and labels:
# [1] = TOX21_p53_BLA_p2_viability: Viability Assessment in the Tox21 HCT-116 p53 Agonism Beta-lactamase Assay, Phase 2 (AID 2283591);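 further: compound exposure lasted 16 h at 37 °C; actives lower the ATP signal meaning cytotoxicity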
# In short: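 HCT116 p53-bla cells, 4000/well, dosed after 5 h plating (217-fold dilution of DMSO stocks) and incubated 16 h at 37C. Viability taken as cellular ATP by CellTiter-Glo luminescence after 30 min RT; signal loss marks cytotoxicity.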
# [2] = TOX21_p53_BLA_p3_viability: Viability Assessment in the Tox21 HCT-116 p53 Agonism Beta-lactamase Assay, Phase 3 (AID 2283593);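 further: cells exposed to compound for 16 h before reading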
# In short: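 HCT116 cells, 4000/well, dosed 5 h after plating by pin transfer (217-fold dilution from DMSO stock) and incubated 16 h at 37C, 5% CO2. Viability read as ATP luminescence with CellTiter-Glo after 30 min at room temperature.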
# [3] = TOX21_p53_BLA_p4_viability: Viability Assessment in the Tox21 HCT-116 p53 Agonism Beta-lactamase Assay, Phase 4 (AID 2283597);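 further: hits lower the luminescence signal meaning cytotoxicity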
# In short: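 Following a 16 h exposure at 37C, the treated HCT116 wells were first read for the FRET ratio. They were then lysed with CellTiter-Glo, and ATP luminescence was recorded after 30 min at room temperature.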
# [4] = target: Cellular tumor antigen p53 (Homo sapiens) (UniProt P04637); assay: TOX21_p53_BLA_p5_ratio: Tox21 HCT-116 p53 Agonism Beta-lactamase Assay, Ratio, Phase 5 (AID 2283599)
# Sequence of Cellular tumor antigen p53 (Homo sapiens) (P04637 whole entry, looked up): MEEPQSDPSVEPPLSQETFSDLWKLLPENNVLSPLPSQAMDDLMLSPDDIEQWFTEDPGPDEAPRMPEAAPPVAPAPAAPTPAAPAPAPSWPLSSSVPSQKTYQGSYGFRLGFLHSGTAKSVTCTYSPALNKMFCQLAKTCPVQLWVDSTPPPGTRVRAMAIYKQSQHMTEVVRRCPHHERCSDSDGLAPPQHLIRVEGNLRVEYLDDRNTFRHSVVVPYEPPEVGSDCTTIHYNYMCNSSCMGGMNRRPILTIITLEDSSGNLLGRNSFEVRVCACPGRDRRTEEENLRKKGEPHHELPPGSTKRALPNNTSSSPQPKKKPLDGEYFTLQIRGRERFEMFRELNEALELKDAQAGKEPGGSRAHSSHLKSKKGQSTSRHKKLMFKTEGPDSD
# In short: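 HCT-116 p53-bla cells (4000/well) plated 5 h, dosed with compound (217-fold DMSO dilution) for 16 h at 37 C; CCF4-AM substrate 2 h at room temperature. Activity is the 460/530 nm emission ratio (405 nm excitation), fitted in gain-of-signal direction versus DMSO.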
# [5] = TOX21_p53_BLA_p5_viability: Viability Assessment in the Tox21 HCT-116 p53 Agonism Beta-lactamase Assay, Phase 5 (AID 2283600)
# In short: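 After the 460/530 nm beta-lactamase measurement, the wells received an ATP-detection luciferase reagent; signal was read 30 min later at RT. Compound treatment lasted 16 h on cells pre-incubated 5 h post-seeding.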
# [6] = target: Cellular tumor antigen p53 (Homo sapiens) (UniProt P04637); assay: TOX21_p53_BLA_p4_ratio: Tox21 HCT-116 p53 Agonism Beta-lactamase Assay, Ratio, Phase 4 (AID 2283601)
# In short: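 HCT-116 p53 beta-lactamase reporter cells (4000/well) preincubated 5 h, then compound (217-fold dilution of DMSO stock) for 16 h at 37C. CCF4-AM substrate added 2 h at room temperature; 460/530 nm emission ratio fitted upward versus DMSO.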
# [7] = CEETOX_H295R_MTT_cell_viability: Viability Assessment in the CeeTox HT-H295R MTT Assay (AID 2283718; active means hit-call score of the fitted dose curve at least 0.9, where 1 is the maximum; inactive means score below 0.9)
# In short: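 Human H295R adrenal cells, prestimulated 48 h with 10 uM forskolin, were exposed 48 h to chemicals in 0.1% DMSO. Viability was measured in the same wells by MTT (0.5 mg/ml, 4 h, 37 C), absorbance 570/650 nm, as percent of controls.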
# [8] = CEETOX_H295R_11DCORT_noMTC: CeeTox H295R High-throughput Steroidogenesis Assay for 11-Deoxycortisol (11DCORT), maximum tolerated concentration (MTC) filtered results only (AID 2283911; active means hit-call score of the fitted dose curve at least 0.9, where 1 is the maximum; inactive means score below 0.9); details: actives raise or lower the signal
# In short: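 Values carry no filtering for maximum tolerated concentration: medium from forskolin-primed (10 uM, 48 h) H295R cells after 48 h chemical exposure (0.1% DMSO) was MTBE-extracted, and 11-deoxycortisol quantified by reverse-phase HPLC-MS/MS. Fitting was bidirectional against DMSO.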
# [9] = CEETOX_H295R_OHPREG_noMTC: CeeTox H295R High-throughput Steroidogenesis Assay for OH-Pregnenolone (OHPREG), maximum tolerated concentration (MTC) filtered results only (AID 2283912; active means hit-call score of the fitted dose curve at least 0.9, where 1 is the maximum; inactive means score below 0.9); details: actives raise or lower the signal
# In short: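 H295R cells prestimulated 48 h with 10 uM forskolin, then exposed 48 h to compound (0.1% DMSO). 17alpha-hydroxypregnenolone in medium measured by MTBE extraction and HPLC-MS/MS; bidirectional fit vs DMSO, concentrations not MTT/MTC-filtered.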
# [10] = CEETOX_H295R_OHPROG_noMTC: CeeTox H295R High-throughput Steroidogenesis Assay for OH-Progesterone (OHPROG), maximum tolerated concentration (MTC) filtered results only (AID 2283914; active means hit-call score of the fitted dose curve at least 0.9, where 1 is the maximum; inactive means score below 0.9); details: actives raise or lower the signal
# In short: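 H295R cells prestimulated 48 h with 10 uM forskolin, then exposed 48 h to chemical (0.1% DMSO final). 17alpha-hydroxyprogesterone in medium quantified by HPLC-MS/MS after MTBE extraction; bidirectional fitting versus DMSO, concentrations not MTC-filtered.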
# [11] = CEETOX_H295R_CORTISOL_noMTC: CeeTox H295R High-throughput Steroidogenesis Assay for Cortisol, maximum tolerated concentration (MTC) filtered results only (AID 2283916; active means hit-call score of the fitted dose curve at least 0.9, where 1 is the maximum; inactive means score below 0.9); details: actives raise or lower the signal
# In short: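 H295R human adrenal cells prestimulated 48 h with 10 uM forskolin, then exposed 48 h to chemical in 0.1% DMSO; cortisol in medium quantified by HPLC-MS/MS; bidirectional fit vs DMSO baseline, concentrations not MTT-filtered for MTC.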
# [12] = CEETOX_H295R_CORTIC_noMTC: CeeTox H295R High-throughput Steroidogenesis Assay for Corticosterone (CORTIC), maximum tolerated concentration (MTC) filtered results only (AID 2283917; active means hit-call score of the fitted dose curve at least 0.9, where 1 is the maximum; inactive means score below 0.9); details: actives raise or lower the signal
# In short: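 H295R adrenal cells pre-stimulated 48 h with 10 uM forskolin, then exposed 48 h to chemical in 0.1% DMSO; corticosterone in medium quantified by HPLC-MS/MS, fitted bidirectionally versus DMSO without MTT-based concentration filtering.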
# [13] = CEETOX_H295R_DOC_noMTC: CeeTox H295R High-throughput Steroidogenesis Assay for DOC, maximum tolerated concentration (MTC) filtered results only (AID 2283918; active means hit-call score of the fitted dose curve at least 0.9, where 1 is the maximum; inactive means score below 0.9); details: actives raise or lower the signal
# In short: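 H295R cells prestimulated 48 h with 10 uM forskolin, then exposed 48 h to chemical in 0.1% DMSO. 11-Deoxycorticosterone in medium measured by MTBE extraction and HPLC-MS/MS; bidirectional fit vs DMSO, no MTC filter.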
# [14] = CEETOX_H295R_PROG_noMTC: CeeTox H295R High-throughput Steroidogenesis Assay for Progesterone (PROG), maximum tolerated concentration (MTC) filtered results only (AID 2283920; active means hit-call score of the fitted dose curve at least 0.9, where 1 is the maximum; inactive means score below 0.9); details: actives raise or lower the signal
# In short: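 H295R cells, prestimulated 48 h with 10 uM forskolin, exposed 48 h to chemical in 0.1% DMSO. Medium progesterone quantified by MTBE extraction and HPLC-MS/MS; bidirectional fit versus DMSO, concentrations not MTT-filtered.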
# [15] = CCTE_Harrill_HTTr_Viability_MCF7: CCTE's 6-hour Cell Viability Assessment for the High-Throughput Transcriptomics (HTTr) Platform, in MCF-7 cells cultured in DMEM + 10% fetal bovine serum, Harrill Lab (AID 2284010; active means hit-call score of the fitted dose curve at least 0.9, where 1 is the maximum; inactive means score below 0.9)
# In short: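 MCF-7 cells in DMEM + 10% FBS, 384-well, exposed 6 h to an eight-point dilution series. Membrane integrity scored by high-content imaging of propidium iodide exclusion; bidirectional fit versus DMSO.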
# [16] = CCTE_Harrill_HTTr_Apoptosis_MCF7: CCTE's 6-hour Apoptosis Assessment for the High-Throughput Transcriptomics (HTTr) Platform, in MCF-7 cells cultured in DMEM + 10% fetal bovine serum, Harrill Lab (AID 2284011; active means hit-call score of the fitted dose curve at least 0.9, where 1 is the maximum; inactive means score below 0.9)
# In short: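 High-content imaging of CellEvent Caspase 3/7 Green signal follows a six-hour exposure, with eight concentrations per chemical. MCF-7 cells grown in DMEM plus 10% fetal bovine serum; activity fitted in both directions against DMSO.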
smiles,measurement,setting,value
N#Cc1ccc(C(=O)O)cc1,outcome,[1],inactive
same,outcome,[2],inactive
same,outcome,[3],inactive
same,outcome,[4],inactive
same,outcome,[5],inactive
same,outcome,[6],inactive
O=C(O)COc1nn(Cc2ccccc2)c2ccccc12,outcome,[1],inactive
same,outcome,[2],inactive
same,outcome,[3],inactive
same,outcome,[5],inactive
same,outcome,[6],inactive
CC(C)(C(=O)c1cccnc1)c1cccnc1,outcome,[1],inactive
same,outcome,[2],inactive
same,outcome,[3],inactive
same,outcome,[4],inactive
same,outcome,[6],inactive
same,outcome,[7],inactive
same,AC50,[8],35.3 µM (active)
same,AC50,[9],36.9 µM (active)
same,AC50,[10],29.1 µM (active)
same,AC50,[11],1.56 µM (active)
same,AC50,[12],0.13 µM (active)
same,outcome,[13],inactive
same,outcome,[14],inactive
same,outcome,[15],inactive
same,outcome,[16],inactive
Oc1cccc2cc3cccc(O)c3c(O)c12,outcome,[1],inactive
same,outcome,[2],inactive
same,outcome,[3],inactive
same,outcome,[4],inactive
same,outcome,[6],inactive
NC12CC3CC(CC(C3)C1)C2,outcome,[1],inactive
same,outcome,[2],inactive
same,outcome,[3],inactive
same,outcome,[4],inactive
same,outcome,[5],inactive
same,outcome,[6],inactive
CCOC(=O)C(C)O (stereo not given),outcome,[1],inactive
same,outcome,[2],inactive
same,outcome,[3],inactive
same,outcome,[5],inactive
same,outcome,[6],inactive
CCCC(=O)O[C@]1(C(=O)COC(C)=O)CC[C@H]2[C@@H]3C[C@H](F)C4=CC(=O)C=C[C@]4(C)[C@@]3(F)[C@@H](O)C[C@@]21C,outcome,[1],inactive
same,outcome,[2],inactive
same,outcome,[3],inactive
same,outcome,[4],inactive
same,outcome,[6],inactive
CN(C)CCOC(c1ccccc1)c1ccccc1 (tested in a mixture with another compound),outcome,[1],inactive
same,outcome,[2],inactive
same,outcome,[3],inactive
same,outcome,[5],inactive
N#C[C@@H]1C[C@@H]2C[C@@H]2N1C(=O)[C@@H](N)C12CC3CC(CC(O)(C3)C1)C2,outcome,[1],inactive
same,outcome,[2],inactive
same,outcome,[3],inactive
same,outcome,[4],inactive
same,outcome,[5],inactive
same,outcome,[6],inactive
CCCCCCCCCCCCCCCC(=O)OC[C@@H](NC(=O)C(Cl)Cl)[C@H](O)c1ccc([N+](=O)[O-])cc1,outcome,[1],inactive
same,outcome,[2],inactive
same,outcome,[3],inactive
same,outcome,[5],inactive
Cn1c(N)c(N=O)c(=O)n(C)c1=O,outcome,[1],inactive
same,outcome,[2],inactive
same,outcome,[3],inactive
same,outcome,[5],inactive
COC(=O)c1ccccc1C(=O)c1ccc(OCCN2CCCCC2)cc1,outcome,[1],inactive
same,outcome,[2],inactive
same,outcome,[3],inactive
same,outcome,[4],inactive
same,outcome,[5],inactive
same,outcome,[6],inactive
CCCC(=O)O[C@]1(C(=O)COC(=O)CC)[C@@H](C)C[C@H]2[C@@H]3CCC4=CC(=O)C=C[C@]4(C)[C@@]3(F)[C@@H](O)C[C@@]21C,outcome,[1],inactive
same,outcome,[2],inactive
same,outcome,[3],inactive
same,outcome,[5],inactive
